{"source": "PubChem BioAssay AID782", "about": "(Emory University Molecular Libraries Screening Center, 2007)", "note": "About 800 (0.36%) of roughly 220,000 compounds were called active. For the sample, actives were picked, then their nearest neighbours and some compounds at random. A number with no mark means an inactive call.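 Rule for the calls: active = inhibition above about 30% (limit read from the data); inactive = the rest.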", "data": [{"biological_target": "Eukaryotic translation initiation factor 4E (Mus musculus) + Eukaryotic translation initiation factor 4 gamma 1 (Homo sapiens) (UniProt P63073+Q04637)", "sequence (P63073 whole entry, looked up, the tested form may be a part)": "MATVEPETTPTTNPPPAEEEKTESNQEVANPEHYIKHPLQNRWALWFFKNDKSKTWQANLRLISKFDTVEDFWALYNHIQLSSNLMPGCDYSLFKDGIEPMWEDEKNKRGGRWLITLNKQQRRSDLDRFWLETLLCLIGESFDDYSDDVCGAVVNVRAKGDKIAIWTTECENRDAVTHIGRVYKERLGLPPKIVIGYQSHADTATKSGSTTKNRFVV", "sequence (Q04637 whole entry, looked up, the tested form may be a part)": "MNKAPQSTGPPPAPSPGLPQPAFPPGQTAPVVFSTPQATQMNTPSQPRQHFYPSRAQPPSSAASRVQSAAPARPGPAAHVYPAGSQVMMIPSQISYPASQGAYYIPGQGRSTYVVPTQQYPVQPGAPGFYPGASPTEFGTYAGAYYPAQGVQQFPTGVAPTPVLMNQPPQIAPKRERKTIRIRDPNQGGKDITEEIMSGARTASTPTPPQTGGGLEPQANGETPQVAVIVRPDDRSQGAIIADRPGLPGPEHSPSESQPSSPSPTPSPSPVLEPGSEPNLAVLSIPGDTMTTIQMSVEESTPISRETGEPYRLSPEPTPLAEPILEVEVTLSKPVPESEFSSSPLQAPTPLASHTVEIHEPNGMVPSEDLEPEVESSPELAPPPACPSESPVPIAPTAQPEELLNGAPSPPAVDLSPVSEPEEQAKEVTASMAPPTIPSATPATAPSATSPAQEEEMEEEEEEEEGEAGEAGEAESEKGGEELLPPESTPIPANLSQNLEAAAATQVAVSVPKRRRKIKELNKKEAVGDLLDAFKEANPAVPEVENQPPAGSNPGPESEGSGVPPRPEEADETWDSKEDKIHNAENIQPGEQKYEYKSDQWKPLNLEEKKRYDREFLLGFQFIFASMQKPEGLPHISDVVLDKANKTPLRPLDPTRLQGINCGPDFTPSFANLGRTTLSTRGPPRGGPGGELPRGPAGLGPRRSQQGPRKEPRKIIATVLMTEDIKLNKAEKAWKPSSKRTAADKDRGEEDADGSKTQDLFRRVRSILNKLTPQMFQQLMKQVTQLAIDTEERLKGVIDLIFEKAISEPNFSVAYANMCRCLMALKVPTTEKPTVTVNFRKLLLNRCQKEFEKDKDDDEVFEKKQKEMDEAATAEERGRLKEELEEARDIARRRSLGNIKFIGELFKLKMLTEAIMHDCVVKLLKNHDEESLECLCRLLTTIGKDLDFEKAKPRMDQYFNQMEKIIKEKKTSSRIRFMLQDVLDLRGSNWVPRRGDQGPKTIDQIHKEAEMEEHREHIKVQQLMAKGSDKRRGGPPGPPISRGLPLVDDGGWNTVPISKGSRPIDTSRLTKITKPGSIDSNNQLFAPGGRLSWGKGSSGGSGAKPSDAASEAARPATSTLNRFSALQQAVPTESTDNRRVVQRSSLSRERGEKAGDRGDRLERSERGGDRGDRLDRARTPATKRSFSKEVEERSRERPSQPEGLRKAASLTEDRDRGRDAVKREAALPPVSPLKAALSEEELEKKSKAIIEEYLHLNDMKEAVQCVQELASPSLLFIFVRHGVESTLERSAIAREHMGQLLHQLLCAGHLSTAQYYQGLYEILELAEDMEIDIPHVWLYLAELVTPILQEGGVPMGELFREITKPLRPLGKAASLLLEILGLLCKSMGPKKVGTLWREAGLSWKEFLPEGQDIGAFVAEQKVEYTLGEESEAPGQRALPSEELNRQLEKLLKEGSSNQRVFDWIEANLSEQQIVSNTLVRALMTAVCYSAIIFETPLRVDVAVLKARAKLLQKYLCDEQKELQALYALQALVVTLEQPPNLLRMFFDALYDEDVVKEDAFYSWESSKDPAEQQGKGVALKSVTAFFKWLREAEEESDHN", "assay": "eIF4E–eIF4G protein interaction inhibitors, primary screen, biochemical, uHTS, TR-FRET, eIF4GI fragment (AID 782);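 note: 0% = full FRET control wells and 100% = background wells lacking eIF4GI fragment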", "conditions": "TR-FRET eIF4E-eIF4GI(517-606) binding, 2 h; at 21.7 µM; hits give high values", "values": [{"smiles": "CC1CC1C(=O)OCC(=O)c1c(N)n(C)c(=O)n(C)c1=O", "note": "(centres undefined)", "inhibition": "1.81%"}, {"smiles": "Oc1c(Cl)cc(Cl)c(Cl)c1Cc1c(O)c(Cl)cc(Cl)c1Cl", "inhibition": "46.2% (active)"}, {"smiles": "C=CCn1c(SCC(=O)NCc2ccccc2)nnc1-c1cc(Br)ccc1O", "inhibition": "4.21%"}, {"smiles": "O=C(Nc1ccc(-c2csc(Nc3cccc(C(F)(F)F)c3)n2)cc1)c1cccc(C(F)(F)F)c1", "inhibition": "-4.77%"}, {"smiles": "Cc1ccc(OCc2n[nH]c(=S)n2-c2ccc(C)cc2)cc1", "inhibition": "0.42%"}, {"smiles": "Cc1cc2cc(CNC(=O)c3ccc(S(=O)(=O)N4CCOCC4)cc3)ccc2[nH]1", "inhibition": "-23.9%"}, {"smiles": "CCOC(=O)c1c(N)sc2c1CCCC2=O", "inhibition": "-0.22%"}, {"smiles": "COc1ccc(NC(=S)NC2CCS(=O)(=O)C2)cc1", "note": "(centres undefined)", "inhibition": "49.7% (active)"}, {"smiles": "CNc1ccc(NC(C)=O)cc1[N+](=O)[O-]", "inhibition": "-0.25%"}, {"smiles": "O=C(Cc1cccs1)Nc1nnc(C2CC2)s1", "inhibition": "-4.66%"}, {"smiles": "COC(=O)Nc1ncc(CN2CCCCC2)s1", "inhibition": "1.52%"}, {"smiles": "COc1cc(C(=O)OCc2ccc([N+](=O)[O-])cc2)cc(OC)c1OC", "inhibition": "-2.12%"}, {"smiles": "O=C(N/N=C/c1ccc([N+](=O)[O-])o1)c1cccc(S(=O)(=O)N2CCOCC2)c1", "inhibition": "0.27%"}, {"smiles": "O=C(NCc1ccccn1)c1ccc2nc(-c3ccco3)c(-c3ccco3)nc2c1", "inhibition": "2.59%"}, {"smiles": "CCCCOc1ccc(C(=O)NCC(=O)OCC(=O)N2CCN(S(=O)(=O)c3ccc(C)cc3C)CC2)cc1", "inhibition": "11.8%"}, {"smiles": "CCOC1CS(=O)(=O)CC1OCC", "note": "(centres undefined)", "inhibition": "-1.77%"}, {"smiles": "NC(N)=NCCCc1cn(CC(=O)N2CCNCC2)nn1", "inhibition": "0.73%"}, {"smiles": "CCn1c(NC(=O)c2nn(C)cc2Br)nc2ccccc21", "inhibition": "2.02%"}, {"smiles": "O=C(CSc1nnc(-c2ccc([N+](=O)[O-])cc2)o1)Nc1ccccn1", "inhibition": "-0.57%"}, {"smiles": "O=C(c1ccc(Br)o1)N(c1ccccn1)C1CCCCC1", "inhibition": "1.85%"}, {"smiles": "CCCCn1c(O)c(N=NC(=O)Cn2c(C(F)(F)F)nc3ccccc32)c2ccccc21", "inhibition": "16%"}, {"smiles": "O=C(C1CCCN1S(=O)(=O)c1ccc(Br)cc1)N1CCOCC1", "note": "(centres undefined)", "inhibition": "-1.1%"}, {"smiles": "C/C(=N\\NC(=S)Nc1ccc(C)cc1)c1cc2ccccc2o1", "inhibition": "-0.73%"}, {"smiles": "O=C(COc1cccc2ccccc12)Nc1cc(S(=O)(=O)N2CCOCC2)ccc1N1CCOCC1", "inhibition": "-0.21%"}, {"smiles": "COC(=O)/C=C(\\Oc1ccccc1)C1(O)CCCCC1", "inhibition": "3.79%"}, {"smiles": "Nc1ccc(S(=O)(=O)Nc2nccc(/C=C/c3ccc(Br)s3)n2)cc1", "inhibition": "0.68%"}, {"smiles": "O=c1[nH]nc(CSCc2ccccc2Cl)[nH]1", "inhibition": "37.7% (active)"}, {"smiles": "O=C(COC(=O)/C=C/c1ccc(S(=O)(=O)N2CCCCCC2)cc1)NCc1ccccc1Cl", "inhibition": "2.41%"}, {"smiles": "CCOc1cc(C(=S)N2CCOCC2)ccc1O", "inhibition": "30.5% [fluorescence artefact?] (active)"}, {"smiles": "O=S(=O)(NCCc1ccc(F)cc1)c1cccc2cccnc12", "inhibition": "68.5% (active)"}, {"smiles": "CCOC(=O)N1CCC(=NNC(N)=O)CC1", "inhibition": "2.99%"}, {"smiles": "O=C(Cn1cnc2c(cnn2-c2ccccc2)c1=O)NCc1ccccc1", "inhibition": "-7.03%"}, {"smiles": "CCOc1ccc(C2c3[nH]c4ccccc4c3CCN2Cc2cn(CC)nc2C)cc1", "note": "(centres undefined)", "inhibition": "1.87%"}, {"smiles": "COc1ccc(C(=O)n2nc(-c3ccc(C)cc3)nc2N)cc1OC", "inhibition": "-7.73%"}, {"smiles": "C=CCn1c(-c2sc(-c3ccccc3)nc2C)n[nH]c1=S", "inhibition": "3.95%"}, {"smiles": "O=C(NNS(=O)(=O)c1ccccc1C(F)(F)F)c1cc2ncc(C(F)(F)F)cc2s1", "inhibition": "9.76%"}, {"smiles": "COCC(C)n1c(SCc2ccc(C(=O)OC)o2)nc2ccccc2c1=O", "note": "(centres undefined)", "inhibition": "56% (active)"}, {"smiles": "O=C(CSC(=S)N1CCOCC1)c1ccccc1", "inhibition": "9.18%"}, {"smiles": "N/C(=N\\S(=O)(=O)c1ccc(Cl)cc1)N1CCOCC1", "inhibition": "-0.17%"}, {"smiles": "O=S(=O)(c1ccc(Cl)cc1)N1CCCN(c2ccc(C(F)(F)F)cn2)CC1", "inhibition": "2.55%"}, {"smiles": "COc1ccccc1NC(=O)CSc1nc2sc(C)c(C)c2c(=O)n1Cc1ccco1", "inhibition": "-13.8%"}, {"smiles": "CC1=C/C(=N\\OS(=O)(=O)c2ccccc2)C=CC1=O", "inhibition": "17.7%"}, {"smiles": "Cc1nn(CC(=O)N/N=C/c2ccc(F)cc2)c(C)c1[N+](=O)[O-]", "inhibition": "10.1%"}, {"smiles": "Cc1c(-c2cccc(Cl)c2)nc2ccccc2c1C(=O)OCC(=O)N(C)C1CCS(=O)(=O)C1", "note": "(centres undefined)", "inhibition": "2.67%"}, {"smiles": "Cc1cc(C)nc(Nc2n[nH]c(-c3ccccc3N)n2)n1", "inhibition": "4.42%"}, {"smiles": "CC(C)(C)NC(=O)NC(=O)COC(=O)Cc1c(F)cccc1Cl", "inhibition": "0.46%"}, {"smiles": "COc1ccc(OCC(O)CNCCNc2nccc(C(F)(F)F)n2)cc1", "note": "(centres undefined)", "inhibition": "-1.2%"}, {"smiles": "C=CCn1c(SCC(=O)Nc2nc3ccccc3s2)nnc1-c1ccccc1O", "inhibition": "6.76%"}, {"smiles": "Cc1cc(C)cc(NC(=O)COC(=O)c2cc(C)oc2C)c1", "inhibition": "-0.87%"}, {"smiles": "CC(Sc1nnnn1C)C(=O)NC(=O)NC1CCCCC1", "note": "(centres undefined)", "inhibition": "3.38%"}, {"smiles": "COc1ccc(-n2c(C)cc(C(=O)CN3C(=O)NC4(CCc5ccccc54)C3=O)c2C)cc1", "note": "(centres undefined)", "inhibition": "-11%"}, {"smiles": "Cc1noc(C)c1CSc1nc2cc(S(=O)(=O)N3CCOCC3)ccc2o1", "inhibition": "38.2% (active)"}, {"smiles": "O=C(Cn1cnc2cc([N+](=O)[O-])ccc2c1=O)NC(=O)NCc1ccccc1", "inhibition": "90.5% (active)"}, {"smiles": "COc1ccc(CCNS(=O)(=O)c2cccc3cccnc23)cc1OC", "inhibition": "4.09%"}, {"smiles": "S=c1[nH]nc(-c2ccco2)n1/N=C/c1ccc(Br)s1", "inhibition": "49.9% (active)"}, {"smiles": "Cc1ccc(NC(=O)Nc2cc(-c3ccccc3)nn2C)cc1Cl", "inhibition": "1.28%"}, {"smiles": "CC(Nc1nc(N2CCN(CCO)CC2)nc2ccccc12)c1ccccc1", "note": "(centres undefined)", "inhibition": "1.5%"}, {"smiles": "O=C1c2cccc(OCC(=O)N3N=C(c4cccs4)CC3c3ccc(F)cc3)c2CCN1Cc1ccccc1", "note": "(centres undefined)", "inhibition": "11.7%"}, {"smiles": "CCCCNC(=O)N1CCN(S(C)(=O)=O)CC1", "inhibition": "2.45%"}, {"smiles": "Cc1cc(C)n(-c2nnc(N3CCN(c4ccccc4)CC3)nn2)n1", "inhibition": "1.58%"}, {"smiles": "Brc1ccc(-c2noc(-c3ccccc3)n2)o1", "inhibition": "3.6%"}, {"smiles": "COC(=O)Cc1csc(/N=C/c2c(O)n(-c3cccc(C(F)(F)F)c3)c(=O)c3ccccc23)n1", "inhibition": "1.31%"}, {"smiles": "COC(=O)[C@@H]1C[C@@]2(O)[C@H](O)[C@H](O)[C@H](O)C[C@H]2N1Cc1ccc(C(C)(C)C)cc1", "inhibition": "-5.29%"}, {"smiles": "Cc1ccc(-n2ccc(=O)c(C(=O)O)n2)cc1", "inhibition": "1.06%"}, {"smiles": "N#C/C(C(=O)N1CCOCC1)=C1/SC(Cc2ccc(F)cc2)C(=O)N1c1ccccc1", "note": "(centres undefined)", "inhibition": "2.54%"}, {"smiles": "CC1(C)C(c2cccs2)=[N+]([O-])C2(CCCCC2=O)N1O", "note": "(centres undefined)", "inhibition": "-4.23%"}, {"smiles": "CN(C(=O)Nc1ccc(Cl)cc1)n1cnc2ccccc2c1=O", "inhibition": "-1.03%"}, {"smiles": "Cn1c(CNC(=O)c2ccccc2F)nnc1SCc1ccc(F)cc1", "inhibition": "15.6%"}, {"smiles": "Cc1ccc(C(=O)NC(=S)Nc2ccccc2C)cc1", "inhibition": "-1.48%"}, {"smiles": "CC1(C)CC(N(Cc2ccccc2)C(=O)Cc2ccccc2)CCO1", "note": "(centres undefined)", "inhibition": "1.78%"}, {"smiles": "CCN1CCN(C(c2cccnc2)c2cc(Cl)c3cccnc3c2O)CC1", "note": "(centres undefined)", "inhibition": "15.4%"}, {"smiles": "Cc1ccc(C)c(SCc2nc3sc(C(=O)O)c(C)c3c(=O)[nH]2)c1", "inhibition": "-9.58%"}, {"smiles": "COc1cc2c(cc1OC)CC1(CCCCC1)N=C2", "inhibition": "-2.07%"}, {"smiles": "O=C1Nc2cc(Cl)c(Cl)cc2N(O)N1c1ccccc1Cl", "inhibition": "0.39%"}, {"smiles": "C=CCn1c(-c2ccccc2OCC)n[nH]c1=S", "inhibition": "-7.58%"}, {"smiles": "COc1ccc(NC2=CC(=S)NC(C)(C)C2)cc1", "inhibition": "0.37%"}, {"smiles": "CN(C)CCCN(Cc1cc2cc3c(cc2[nH]c1=O)OCCO3)C(=O)NC1CCCCC1", "inhibition": "2.76%"}, {"smiles": "CSc1nnnn1-c1c(C)cc(C)cc1C", "inhibition": "-8.98%"}, {"smiles": "O=C(OCC(=O)c1c[nH]c2ccccc12)c1cccc(O)c1", "inhibition": "49.4% (active)"}, {"smiles": "COCCn1c(C)cc(C(=O)CSc2nc3ccccc3c(=O)n2C(C)COC)c1C", "note": "(centres undefined)", "inhibition": "-1.77%"}, {"smiles": "CC(C)(C)c1ccc(/C=C2\\SC(=O)N=C2N)cc1", "inhibition": "2.64%"}, {"smiles": "Cc1ccc(SCC(=O)Nc2ccc3c(c2)OCCO3)cc1", "inhibition": "0.94%"}, {"smiles": "CCc1cccc(C)c1NC(=S)N(CCCN1CCN(C)CC1)Cc1cccs1", "inhibition": "-3.86%"}, {"smiles": "COc1ccc(/C(N)=N/OC(=O)CCCc2ccccc2)cc1", "inhibition": "-2.25%"}, {"smiles": "C/C(Cn1nnc2ccccc21)=N\\OC(=O)c1cc(F)c(F)cc1Cl", "inhibition": "-2.84%"}, {"smiles": "C/C(CC(=O)Nc1ccc(C)cc1C)=N\\NC(=O)C(C)C", "inhibition": "-1.71%"}, {"smiles": "COc1ccc(-c2ccc(OC(=O)NC3CCS(=O)(=O)C3)cc2)cc1", "note": "(centres undefined)", "inhibition": "2.9%"}, {"smiles": "CN(c1ccccc1)S(=O)(=O)c1ccc(Cl)c(C(=O)OCC(=O)N2CCOCC2)c1", "inhibition": "-1.49%"}, {"smiles": "O=C(Nc1ccc(Br)cc1)C1CCC(=O)N1Cc1ccccc1Cl", "note": "(centres undefined)", "inhibition": "7%"}, {"smiles": "COc1ccnc(Oc2ccccc2)n1", "inhibition": "15.9%"}, {"smiles": "CCn1c(SCC(=O)N/N=C/c2ccccc2OCC(=O)O)nnc1-c1ccc(C(C)(C)C)cc1", "inhibition": "-4.63%"}, {"smiles": "COc1ccc(NC(=O)Nc2ccc3nc(C)c(C)nc3c2)cc1", "inhibition": "3.88%"}, {"smiles": "CCCn1nc(NS(=O)(=O)c2ccccc2)c2cc3cc(C)ccc3nc21", "inhibition": "0.92%"}, {"smiles": "Cc1ccc(S(=O)(=O)NNC(=S)NC(C)(C)C)cc1", "inhibition": "2.84%"}]}]}
